Results as given in PubChem BioAssay (NCI).
Compounds without any hit were thinned out: in the full panel of roughly 83,000, 20% have a hit.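 Negative percent growth values reflect cell death: -40 means 40% of the cells present at the start died, and -100 means all died.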 Values without a mark were called inactive. The source made the active and inactive calls. Rule for the calls: active = growth percent below 10; inactive = the rest. *1 amine or outer side, *2 acyl side, *3 side chain or, on linkers, in order; H or OH if unused. Where a SMILES comes first, the peptide text is derived from it. Bridges are numbered along the chain shown (N, C = ends). Roman numbers before positions name the chains, in order. [ ]: non-standard residue; d: D form. ξ: configuration not given here. Actinocin(1to9) = Cc1c2oc3c(C)ccc(C(=O)[*:2])c3nc-2c(C(=O)[*:1])c(N)c1=O; NMeV = CN[CH](C(=O)O)C(C)C; ξD = NC(CC(=O)O)C(=O)O; Sar = CNCC(=O)O

system: COLO 205 colon; test: NCI-60 one-dose screen, 48 h (100 = growth as untreated, 0 = no growth, -100 = all killed); settings: 10 µM unless noted

Row | Compound | growth
1 | CCC(C)C1NC(=O)C(NC(=O)c2c3nc4c(C(=O)NC5C(=O)NC(C(C)CC)C(=O)N6CCCC6C(=O)N(C)CC(=O)N(C)C(C(C)C)C(=O)OC5C)ccc(C)c4oc-3c(C)c(=O)c2N)C(C)OC(=O)C(C(C)C)N(C)C(=O)CN(C)C(=O)C2CCCN2C1=O (configuration not stated) (I: TIP[Sar][NMeV] / II: TIP[Sar][NMeV]; ester I:1-I:C, II:1-II:C; linker I:N-II:N via Actinocin(1to9); configuration not given here) | -67.6% (active)
2 | O=C(c1ccccc1)N(CCCl)C(=O)N(CCCl)C(=O)c1ccccc1 | 99.9%
3 | OC(CSc1ccccc1)CN1CCN(c2ccc(Cl)cc2)CC1 (configuration not stated) | 107%
4 | CCCOS(=O)(=O)c1ccccc1 | 108%
5 | O=C(c1ccccc1)C(Br)[N+](=O)[O-] (configuration not stated) | 86.8%
6 | CCCCCCCCC(=O)OCCCC(CCC(CCC1CCCO1)OC(=O)CCCCCCCC)OC(=O)CCCCCCCC (configuration not stated) | 111%
7 | O=C(CCl)N(c1ccccc1)c1ccccc1 | 111%
8 | NC(=S)N/N=C/c1ncccc1O | 11.2%
9 | COc1c(C)c2c(c(O)c1C/C=C(\C)CCC(=O)O)C(=O)OC2 | 39.3%
10 | CC1=CC(=O)C=CC1(C)C(Cl)(Cl)Cl (configuration not stated) | 89.7%
11 | O=C1c2ccccc2C(=O)c2c(O)c(Cl)cc(O)c21 | 101%
12 | Cc1oc2c(C)c3oc(=O)cc(C)c3cc2c1CCl | 83.8%
13 | Oc1c(C(Nc2ccccc2)c2ccccc2)ccc2cccnc12 (configuration not stated) | 16.8%
14 | O=C(/C=C/C(Cl)(Cl)Cl)Nc1ccc(Cl)cc1 | 98.6%
15 | N#CC(=C1SCS1)[N+](=O)[O-] | -21.5% (active)
16 | Cc1cc(N/N=C/c2ccccn2)nc2ccccc12 | 20.5%
17 | CCCCCCN(CCCCCC)CCCNc1nccc2ccccc12 | -66% (active)
18 | COC(=O)[C@]1(C)CCC[C@]2(C)c3ccc(C(C)C)cc3C(=O)[C@@H](Br)[C@@H]12 | 106%
19 | CCOC(=O)NC(/C=C/c1ccccc1)NC(=O)OCC | 112%

Row | Compound | growth
20 | NCC(=O)NC(CC(=O)O)C(=O)O (configuration not stated) (H-Gly-[ξD]-OH) | 119%
21 | Nc1nc2ncc(CNc3ccc(C(=O)NC(CCC(=O)NC(CCC(=O)NC(CCC(=O)NC(CCC(=O)NC(CCC(=O)O)C(=O)O)C(=O)O)C(=O)O)C(=O)O)C(=O)O)cc3)nc2c(=O)[nH]1 (configuration not stated) | 113%
22 | O=C(Cc1nc2cc(Cl)c(Cl)cc2nc1CC(=O)c1ccccc1)c1ccccc1 | 76.3%
23 | Cn1c(-c2ccccc2)c(/C=C/C2=[N+](C)c3ccccc3C2(C)C)c2ccccc21 | -83.9% (active)
24 | NC(=Nc1nc(-c2ccccn2)cc2ccccc12)c1ccccn1 | 6.29% (active)
25 | CC(C)(C)c1ccc(O)c(-c2ccccc2)c1 | 105%
26 | CCOC(=O)C1=NN(c2ccccc2)C(=O)/C1=C\N1C(=O)/C(=C/c2cccc(O)c2)SC1=S | 114%
27 | CCN(CC)CCNc1ccc([N+](=O)[O-])c2sc3ccccc3c(=O)c12 | 1.96% (active)
28 | NCCCN(CCCN)CCCNCc1c2ccccc2c(CNCCCN(CCCN)CCCN)c2ccccc12 | 95.9%
29 | CCOC(=O)/C(=C\c1ccc2ccccc2c1)P(=O)(OCC)OCC | 42.2%
30 | Cc1cc2nc(CC(=O)c3ccncc3)c(=O)[nH]c2cc1C | 130%
31 | Oc1c(Cl)cc(Cl)cc1C=NCC1CCC(CN=Cc2cc(Cl)cc(Cl)c2O)CC1 (configuration not stated) | 112%
32 | CN1CCC(CN2c3ccccc3Sc3ccccc32)C1 (configuration not stated) | 84.6%
33 | CC1(C)OC2C(COC(c3ccccc3)(c3ccccc3)c3ccccc3)OC(c3c[nH]c4c(N)ncnc34)C2O1 (configuration not stated) | 68.3%
34 | O=[N+]([O-])c1ccc(Oc2ccccc2Cl)c([N+](=O)[O-])c1 | 112%
35 | Cc1cc(Br)c2nsnc2c1[N+](=O)[O-] | 0.766% (active)
36 | Cc1cccc2c(N)c3ccccc3nc12 | -48.2% (active)
37 | O=C(/C(Cl)=N/O)c1ccc(-c2ccccc2)cc1 | 85.5%
